Assay [1] relates to Human papillomavirus type 1a protein E7 (residues 44-93). Put plainly: HPV1a E7 fragment binders on microarrays, primary screen, biochemical, small-molecule microarray, residues 44-93, 635 nm fluorescence (AID 1108).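 Also: E7 fragment applied at 1 µg/mL in TBST for 1 h at 4 C; score combines spot fluorescence with its signal to noise ratio.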 The settings on record: small-molecule microarray binding, fluorescence 635 nm; higher = more signal.
A short description of assay [2]: modulators of HCV replicon luciferase signal, primary screen, HCV replication inhibitor project, Huh7 cells, luciferase reporter (AID 1109).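 Also: huh7 hepatoma cells harbouring a luciferase neomycin HCV replicon reporter; luciferase luminescence as measure of HCV replicon replication; test concentration not given here.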 As to conditions: 48 h, higher = more signal. In general terms: Replicon systems follow genome replication, usually without infectious particles.
The target in assay [3] is Left-right determination factor 2 (Homo sapiens) (UniProt O00292). Put plainly: LEFTY2 binders on small-molecule microarrays, primary screen, biochemical, small-molecule microarray, 635 nm fluorescence scan (AID 1110). As to conditions: LEFTY2 binding, higher = more signal.
The target of assay [4] is Calmodulin-1 (Homo sapiens) (UniProt P0DP23). Put plainly: CALM1 binders on microarrays, EGTA buffer, profiling panel, biochemical, small-molecule microarray, Cy5-labelled CALM1 (AID 1111).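 Also: labelled calmodulin applied in Tris saline Tween buffer holding calcium plus EGTA and DTT.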 The settings on record: Cy5-CALM1 binding fluorescence, higher = more signal.
Assay [5] shares this target. Put plainly: calcium-bound CALM1 binders on microarrays, profiling panel, artefact control for SMM control-protein annotation, biochemical, small-molecule microarray, Cy5-labelled CALM1, plus calcium (AID 1112).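 Also: score merges spot fluorescence with signal to noise from triplicate slides.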 As to conditions: Cy5-CALM1 binding fluorescence, higher = more signal.
Assay [6] in a line: small-molecule microarray binders of probe aWnt5a, primary screen, biochemical, biotinylated probe, 635/667 nm fluorescence (AID 1113).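 Also: score merges 667 nm fluorescence intensity with signal-to-noise per printed feature.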 As to conditions: higher = more signal.
A short description of assay [7]: small-molecule microarray binders of probe aShh, primary screen, biochemical, biotinylated probe, 635/667 nm fluorescence (AID 1114).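 Also: probe is biotin-labelled aShh protein from a stem cell growth factor screen; measures binding of labelled protein to compounds printed on the slide; score merges feature fluorescence at 667 nm with signal-to-noise.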 The settings on record: higher = more signal.
The nature of assay [8]: small-molecule microarray binders of probe aNog, primary screen, biochemical, biotinylated probe, 635/667 nm fluorescence (AID 1115).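 Also: probe is biotinylated aNog protein used at 0.15 µg/mL for 1 h at 4 C; z-score combines 667 nm fluorescence of each spot with its signal to noise.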 As to conditions: higher = more signal.
In assay [9] the target is Torsin-1A-interacting protein 1 (Homo sapiens) (UniProt Q5JTV8). Put plainly: LAP1 binders from COS7 cell lysate, primary screen, small-molecule microarray, 635/667 nm fluorescence (AID 1116). As to conditions: COS7-hLAP1 lysate binding, 635 nm fluorescence, higher = more signal.
In assay [10] the target is Alpha-bungarotoxin (Bungarus multicinctus) (UniProt P60615). Kind of assay: alpha-bungarotoxin binders on microarray, profiling panel, artefact control for SMM control protein annotation, biochemical, small-molecule microarray, Alexa647 label, 635/667 nm fluorescence (AID 1117). As to conditions: alpha-BTX-A647 binding fluorescence, higher = more signal.
In a further assay the target is Albumin (Bos taurus) (UniProt P02769). Kind of assay: bovine serum albumin binders on microarray, profiling panel, artefact control for SMM control protein annotation, biochemical, small-molecule microarray, Alexa647 label, 635/667 nm fluorescence (AID 1118).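 Also: score merges 667 nm emission intensity and signal-to-noise per printed compound spot.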 The settings on record: BSA-A647 binding, fluorescence 635 nm, higher = more signal.
Assay [11] in a line: small-molecule microarray binders of probe aXIP, primary screen, biochemical, NeuroSMM set, 635/667 nm fluorescence (AID 1119).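 Also: probe is the protein aXip251-270 applied at 1 µg/mL to compound-printed slides; binding of probe to printed compounds measured as 667 nm fluorescence plus signal to noise.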 As to conditions: higher = more signal, called active from +8 up or from −8 down.
Assay [12] is described as follows: small-molecule binders of probe aNOTCH3, primary screen, biochemical, small-molecule microarray, 635/667 nm fluorescence (AID 1120).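 Also: probe is a biotin-tagged antibody raised against NOTCH3 rather than NOTCH3 protein; score merges spot fluorescence near 667 nm with spot signal to noise.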 The settings on record: higher = more signal.
Assay [13] in a line: small-molecule binders of probe aNOTCH2, primary screen, biochemical, small-molecule microarray, 635/667 nm fluorescence (AID 1121).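 Also: score merges feature fluorescence read at 667 nm with its signal to noise.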 As to conditions: higher = more signal.
Assay [14] addresses Carbonic anhydrase 2 (Homo sapiens) (UniProt P00918). Kind of assay: CAII small-molecule binders, profiling panel, biochemical, small-molecule microarray, Alexa647-labelled CAII (AID 1122). The settings on record: CAII-A647 binding fluorescence, higher = more signal.
Assay [15] in a line: COS7 lysate on small-molecule microarray, probe aHis, 635 nm (AID 1123).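 Also: z-score combines 667nm fluorescence intensity with signal-to-noise per printed compound spot.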 As to conditions: COS7 cell lysate, fluorescence, higher = more signal.
Assay [16] can be described thus: compound binding in COS7 lysate, probe aLAP1, primary screen, cell lysate, small-molecule microarray (AID 1124).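 Also: lysate comes from COS7 cells expressing LAP1 and is applied at 0.3 µg/mL; score merges spot fluorescence near 667 nm with signal-to-noise over triplicate slides.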 The settings on record: probe aLAP1, fluorescence, higher = more signal.
A further assay relates to Sam68 (KHDRBS1). Kind of assay: Sam68 small-molecule binders, primary screen, biochemical, small-molecule microarray, 635 nm fluorescence (AID 1125).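 Also: score merges 667 nm channel intensity with signal to noise over triplicate slides.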 The settings on record: small-molecule microarray binding, higher = more signal.
The subject of assay [17] is Chordin-like protein 2 (CHRDL2). Put plainly: CHRDL2 small-molecule binders, primary screen, biochemical, small-molecule microarray, 635 nm fluorescence (AID 1126).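 Also: printed compound slides probed with Chrdl2 protein at 4 µg/mL for 1 h at 4 C; score merges 667 nm emission intensity with signal to noise over three replicate slides.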 The settings on record: small-molecule microarray binding, fluorescence 635 nm; higher = more signal.
In assay [18] the target is Concanavalin-A (Canavalia ensiformis) (UniProt P02866). Put plainly: ConA small-molecule binders, primary screen, artefact control for SMM control protein annotation, biochemical, small-molecule microarray, Alexa647 label, 635 nm (AID 1127).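 Also: z combines 667 nm emission intensity with signal-to-noise across three replicate slides.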 As to conditions: ConA-A647 binding fluorescence, higher = more signal.

Active and inactive are the calls of the source.

Albumin (Bos taurus), sequence (P02769 whole entry, looked up): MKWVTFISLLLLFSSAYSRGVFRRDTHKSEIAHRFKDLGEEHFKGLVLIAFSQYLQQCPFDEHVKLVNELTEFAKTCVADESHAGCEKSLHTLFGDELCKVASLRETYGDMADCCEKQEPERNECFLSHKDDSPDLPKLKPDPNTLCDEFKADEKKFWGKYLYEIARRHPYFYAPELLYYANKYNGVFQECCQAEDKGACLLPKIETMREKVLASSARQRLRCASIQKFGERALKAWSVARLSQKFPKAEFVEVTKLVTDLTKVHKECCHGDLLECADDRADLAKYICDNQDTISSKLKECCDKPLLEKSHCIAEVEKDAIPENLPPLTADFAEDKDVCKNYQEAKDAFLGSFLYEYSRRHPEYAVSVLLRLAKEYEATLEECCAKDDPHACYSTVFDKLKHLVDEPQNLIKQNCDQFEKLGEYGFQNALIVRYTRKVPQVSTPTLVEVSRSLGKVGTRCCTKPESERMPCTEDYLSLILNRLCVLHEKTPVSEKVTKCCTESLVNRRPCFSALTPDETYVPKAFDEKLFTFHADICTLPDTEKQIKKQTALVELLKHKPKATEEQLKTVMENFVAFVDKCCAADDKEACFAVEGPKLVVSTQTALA
Alpha-bungarotoxin (Bungarus multicinctus), sequence (P60615 whole entry, looked up): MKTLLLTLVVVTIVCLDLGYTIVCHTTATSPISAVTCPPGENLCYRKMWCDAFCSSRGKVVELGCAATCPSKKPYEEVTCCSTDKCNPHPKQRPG
Concanavalin-A (Canavalia ensiformis), sequence (P02866 whole entry, looked up): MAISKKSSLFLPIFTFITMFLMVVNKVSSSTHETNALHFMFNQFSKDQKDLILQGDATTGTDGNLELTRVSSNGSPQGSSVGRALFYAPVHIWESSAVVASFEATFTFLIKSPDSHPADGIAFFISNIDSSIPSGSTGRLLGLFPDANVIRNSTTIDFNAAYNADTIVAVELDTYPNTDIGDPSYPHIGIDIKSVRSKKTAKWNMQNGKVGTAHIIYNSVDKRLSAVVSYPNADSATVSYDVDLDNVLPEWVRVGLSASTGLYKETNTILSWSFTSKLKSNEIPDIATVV
Torsin-1A-interacting protein 1 (Homo sapiens), sequence (Q5JTV8 whole entry, looked up): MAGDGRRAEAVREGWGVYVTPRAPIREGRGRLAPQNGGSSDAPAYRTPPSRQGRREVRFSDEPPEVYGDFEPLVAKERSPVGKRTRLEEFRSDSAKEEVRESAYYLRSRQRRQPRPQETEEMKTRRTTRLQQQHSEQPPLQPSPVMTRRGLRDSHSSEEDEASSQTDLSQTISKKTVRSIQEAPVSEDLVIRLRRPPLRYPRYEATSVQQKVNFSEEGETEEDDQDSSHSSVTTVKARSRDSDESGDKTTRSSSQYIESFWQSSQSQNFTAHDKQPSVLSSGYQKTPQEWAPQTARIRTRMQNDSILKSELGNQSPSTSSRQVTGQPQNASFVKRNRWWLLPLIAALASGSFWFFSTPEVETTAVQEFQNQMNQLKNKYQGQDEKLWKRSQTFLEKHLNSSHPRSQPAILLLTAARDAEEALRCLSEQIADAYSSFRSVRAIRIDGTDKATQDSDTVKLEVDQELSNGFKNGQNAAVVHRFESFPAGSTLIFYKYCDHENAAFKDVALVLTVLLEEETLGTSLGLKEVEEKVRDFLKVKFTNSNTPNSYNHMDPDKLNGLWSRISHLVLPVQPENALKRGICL
Left-right determination factor 2 (Homo sapiens), sequence (O00292 whole entry, looked up): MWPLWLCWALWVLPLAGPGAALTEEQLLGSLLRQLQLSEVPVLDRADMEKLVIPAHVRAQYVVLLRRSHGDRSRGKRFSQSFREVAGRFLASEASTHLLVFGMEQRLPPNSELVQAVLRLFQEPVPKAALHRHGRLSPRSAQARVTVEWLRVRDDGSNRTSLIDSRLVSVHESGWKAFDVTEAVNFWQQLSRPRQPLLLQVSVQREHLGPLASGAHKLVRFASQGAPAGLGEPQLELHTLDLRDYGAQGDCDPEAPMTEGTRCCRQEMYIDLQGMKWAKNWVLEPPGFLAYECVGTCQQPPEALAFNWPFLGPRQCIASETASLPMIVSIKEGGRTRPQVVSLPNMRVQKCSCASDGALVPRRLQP

In the case of `CC(C)N1C(=O)c2ccccc2[C@](C)(C(=O)O)[C@@H]1c1ccc(CO)cc1`, the composite z-score is -0.113 in assay [1]; -1.23 in assay [3]; -0.198 in [4]; 0.531 in assay [5]; -0.143 in [6]; 0.133 in assay [7]. The composite z-score in [8] was 0.338; in assay [9], 0.274; in [10] it was 0.468; in the assay with Albumin (Bos taurus) it was 0.401; in [12], -0.103; in assay [13], 0.16. The composite z-score is 0.326 in [14]; 0.119 in assay [15]; 0.755 in assay [16]; -0.769 in the assay with Sam68 (KHDRBS1); -1.49 in [17]; -0.0545 in assay [18]. For the same molecule, in assay [2], the z-score is -0.169. Also, in assay [11], the composite Z-score is -0.158 (inactive).

For the molecule `CCCCC(CC)C(O)C1C=CC2C(=O)NC(=O)C2N1Nc1ccccn1` (stereo not given), the composite z-score in assay [1] was 1.46; in assay [3], 0.0645; in assay [4], 1.07; in [5], 0.431; in assay [6], 0.0919; in assay [7] it was -0.119. The composite z-score in assay [8] was 1.19; in assay [9], 0.927; in assay [10] it was 1.36; with Albumin (Bos taurus), 0.806; in [12], 0.0866; in assay [13], -0.0071. The composite z-score in assay [14] was 0.677; in assay [15], 2.53; in assay [16], 0.321; with Sam68 (KHDRBS1), 1.27; in [17] it was -0.105; in [18], 0.86. The same molecule gave a z-score in [2] of -0.201. Besides, the composite Z-score in assay [11] was 0.975 (inactive).

`CC(C)C[C@@H]1NC(=O)[C@@]23C(=O)N[C@@H](Cc4ccccc4)C2[C@H](C)[C@@]2(C)O[C@H]2C3/C=C/C/C=C\CNC(=O)[C@@H]2CCCN2C1=O` (stereo not given in full): the composite z-score in assay [1] was -0.282; in assay [3] it was 0.283; in [4], -0.749; in assay [5], -0.721; in [6], -0.124; in assay [7], -0.138. The composite z-score is -0.219 in [8]; -0.22 in assay [9]; -0.442 in [10]; 0.777 in the assay with Albumin (Bos taurus); -0.0026 in [12]; -0.129 in [13]. Moreover, the composite z-score in [14] was 0.391; in assay [15] it was -0.351; in assay [16], 0.339; in the assay with Sam68 (KHDRBS1) it was -0.747; in [17] it was 0.698; in assay [18], -0.838. In addition, the z-score in [2] was -0.972. For the same molecule, the composite Z-score in assay [11] was 0.572 (inactive).

On to `COCCCNC(=O)[C@@]1(Cc2ccccc2I)c2ccccc2C(=O)N(Cc2ccccc2Cl)[C@H]1c1ccc(CO)cc1`, for which the composite z-score in [1] was 1.16; in assay [3] it was 0.365; in assay [4], 1.32; in [5], 0.101; in assay [6] it was 0.0101; in assay [7], -0.154. The composite z-score is -0.364 in assay [8]; 0.164 in [9]; 0.752 in assay [10]; 0.681 in the assay with Albumin (Bos taurus); -0.0492 in assay [12]; -0.139 in assay [13]. Moreover, the composite z-score in [14] is 0.344; in assay [15], 0.184; in assay [16] it was 0.438; in the assay on Sam68 (KHDRBS1), 0.902; in assay [17], -0.105; in [18], 0.752. The same molecule gave a z-score in assay [2] of -1.36. In assay [11], the composite Z-score is 0.432 (inactive).

For the molecule `O=C(C=C(CC(O)c1cccc(Cl)c1)OCCF)OCCF` (stereo not given), the composite z-score in assay [1] was -2.46; in [3], -0.492; in [4], -0.277; in assay [5], 0.896; in assay [6], -0.0678; in assay [7], 0.0278. Also, the composite z-score in assay [8] is 0.0014; in assay [9] it was 0.516; in [10] it was 0.392; with Albumin (Bos taurus), 0.912; in assay [12], -0.0903; in [13] it was -0.0746. Besides, the composite z-score in assay [14] was 0.0119; in assay [15], 0.143; in assay [16], 0.624; in the assay with Sam68 (KHDRBS1) it was -2.33; in assay [17] it was -0.594; in assay [18], -0.444. Further, the z-score in [2] was -0.641. Also, the composite Z-score in assay [11] was -0.361 (inactive).

The values are drawn from PubChem BioAssay.
